ASM inhibitor: inhibitors of human secretory acid sphingomyelinase; Potency, µM (doses to about 57.5 µM), usual class: inhibitors; AID 504937; placental ASM, HMU-PC fluorogenic substrate, 60 min; actives 0.006% (n = 340,000); P17405
Target sequence (P17405 47-631 limits assumed): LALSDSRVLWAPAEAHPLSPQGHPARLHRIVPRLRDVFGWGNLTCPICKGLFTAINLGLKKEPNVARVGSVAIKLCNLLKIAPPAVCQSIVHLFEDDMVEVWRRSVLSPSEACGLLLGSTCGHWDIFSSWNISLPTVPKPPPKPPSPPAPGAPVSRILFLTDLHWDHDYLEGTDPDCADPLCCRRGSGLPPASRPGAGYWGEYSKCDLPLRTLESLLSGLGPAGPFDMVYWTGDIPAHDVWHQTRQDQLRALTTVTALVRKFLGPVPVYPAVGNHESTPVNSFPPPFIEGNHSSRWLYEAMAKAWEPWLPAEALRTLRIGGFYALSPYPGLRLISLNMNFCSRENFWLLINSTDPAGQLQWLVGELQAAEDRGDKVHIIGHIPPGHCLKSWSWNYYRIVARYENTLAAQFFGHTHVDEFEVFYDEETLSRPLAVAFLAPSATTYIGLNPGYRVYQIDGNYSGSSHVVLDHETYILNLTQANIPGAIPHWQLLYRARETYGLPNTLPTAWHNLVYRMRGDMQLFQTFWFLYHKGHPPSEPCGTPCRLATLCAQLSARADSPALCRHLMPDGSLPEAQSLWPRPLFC
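Human placenta-derived ASM enzyme was preincubated with compound for 10 minutes at room temperature, then given fluorogenic substrate HMU-PC0 (9 uM final) for 60 minutes at 37 °C; a pH 10 stop preceded fluorescence reading at Ex 386/Em 447 nm.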
TGFb SMAD3 inh: inhibitors of TGF-b signaling. Potency, µM (doses to about 46.1 µM), actives largely listed as inhibitors. HepG2 CAGA-GFP TGF-b/SMAD3 reporter, GFP fluorescence, 18 h; TGF-beta stimulated, 500 pg/mL final. actives 1.2% (n = 410,000); note: nearly all actives have a fitted effect of over 65% in size
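First, reporter cells (HEPG2 CAGA-GFP) rested 2 h at 37 degrees C. Next, compounds were pinned in and TGF-beta added to 500 pg/mL final. After 18 h, GFP was imaged per cell and summed per well.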
HepG2 viability: counter-screen for TGF-b inhibitors: cytotoxicity in HepG2 cells; HepG2 CAGA-GFP viability, ATP luminescence, 18 h; actives 0.76% (n = 410,000); AID 588856; Potency, µM (titrated, usually from 46.1 µM), actives largely listed as cytotoxic
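HepG2 CAGA-GFP cells (1000/well, DMEM with 1% FBS) received compound, then TGF-beta at 500 pg/mL final, and were incubated 18 hours at 37 degrees C. Viability was read by CellTiter-Glo luminescence. Media-only wells were set as complete cell-killing and DMSO as no toxicity.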
IL-1B inflam inh: inflammasome signaling inhibition, IL-1 beta readout | actives 4.7% (n = 360,000) | activity change, % at 57.5 µM | THP-1 LPS/ATP IL-1B secretion, AlphaLISA, 16 h; stronger effect = lower value; in the data active = activity change below about -50%; inconclusive = mostly about -30% to -49%
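THP-1 cells pretreated 1 hr with compounds (up to 57.5 uM final), then stimulated with LPS (250 ng/mL final) plus ATP (1.25 mM final); secreted IL-1B measured by AlphaLISA after 16 hr, decreased signal indicating inhibition.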
DT40 TDP1 CPT: growth inhibition of DT40 Tdp1-/-;hTDP1 cells with camptothecin (screen for TDP1 inhibitors) | Potency, µM (highest dose often 46.2 µM), usual class: inhibitors | actives 12% (n = 420,000) | AID 686979 | chicken DT40 Tdp1-/-;hTDP1 cells + 20 nM CPT, ATP luminescence, 48 h; note: nearly all actives have a fitted effect of over 55% in size
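Chicken DT40 Tdp1-/- cells stably complemented with human TDP1 were seeded at 400 cells/well in medium containing 20 nM camptothecin, exposed to pin-transferred compounds, and grown at 37 °C for at least 48 hr. Viability was read as ATP luminescence.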
TDP1 cell noCPT: qHTS for Inhibitors of human tyrosyl-DNA phosphodiesterase 1 (TDP1): qHTS in cells in absence of CPT; actives 15% (n = 420,000); DT40 Tdp1-/- hTDP1 cells, no CPT, ATP luminescence, 48 h; AID 686978, 2013; Potency, µM (series often up to 46.2 µM), usual class: inhibitors; note: nearly all actives have a fitted effect of over 55% in size
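Chicken DT40 Tdp1-/- cells stably complemented with human TDP1 were seeded at 400 cells/well with DMSO in place of 20 nM camptothecin. After compound pinning, cells grew at least 48 hr at 37 °C; viability read by CellTiter-Glo luminescence.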
Each line names hits and unclear results; the compound was inactive in the other large screens. An excerpt weighted towards active compounds, which were near 19% of everything screened. Unless noted, calls come from the whole dose curve; as a rule, active = well fitted curve in the direction sought with a large enough effect; inconclusive = small, poorly fitted or top-dose-only effect, or another doubt; inactive = no such curve, though single readings can be large; an effect the other way counts as inactive or inconclusive.

CCOC(=O)c1cc(-c2ccc(N)cc2)sc1N	IL-1B inflam inh inconclusive, DT40 TDP1 CPT 18.4µM, TDP1 cell noCPT 20.6µM
Cc1ccc2[nH]c3c(NCc4ccco4)ncnc3c2c1	TGFb SMAD3 inh inconclusive, DT40 TDP1 CPT 23.1µM, TDP1 cell noCPT 18.4µM
COc1ccc(-c2c3c(nc4sc(C(=O)Nc5ccc(F)cc5)c(N)c24)CC(C)(C)CC3=O)cc1	DT40 TDP1 CPT inconclusive, TDP1 cell noCPT 15µM (no result: ASM inhibitor, IL-1B inflam inh)
O=C(COC(=O)c1ccc(C(F)(F)F)cc1)Nc1cccc(S(=O)(=O)NC2=NCCCCC2)c1	none
COc1ccc(C(=O)NCCS(=O)(=O)NC(C)c2ccccc2)cc1 (stereo unspecified)	none
COc1ccc(C(=O)N2CCCCC2c2cc(C(=O)Nc3cccc(C#N)c3)no2)cc1 (stereo unspecified)	DT40 TDP1 CPT 23µM, TDP1 cell noCPT inconclusive (no result: ASM inhibitor)
Cc1ccc(-c2nc3sc(CCNC(=O)c4ccco4)c(C)n3n2)cc1	TGFb SMAD3 inh inconclusive, DT40 TDP1 CPT inconclusive, TDP1 cell noCPT 18.4µM (no result: ASM inhibitor, IL-1B inflam inh)
Cc1nc2ccccc2nc1OCC(=O)Nc1ccc2ccccc2c1	TDP1 cell noCPT inconclusive
Cc1ccc([C@H]2C[C@@H](n3cc(-c4ccc(F)cc4)nn3)[C@H](O)CN2Cc2cccs2)cc1	TDP1 cell noCPT inconclusive (no result: ASM inhibitor)
CCOC(=O)c1sc(NC(=O)Nc2ccccc2)cc1C	TGFb SMAD3 inh inconclusive, IL-1B inflam inh -117, DT40 TDP1 CPT 23µM, TDP1 cell noCPT 26µM
COc1ccccc1CNc1ccc(-c2nc(-c3ccccn3)no2)cc1[N+](=O)[O-]	TDP1 cell noCPT inconclusive (no result: ASM inhibitor, IL-1B inflam inh)
COc1ccc(C(CCNCc2ccc(OC(C)C)cc2)c2ccccc2OC)cc1 (stereo unspecified)	TGFb SMAD3 inh 14µM, HepG2 viability 11µM, IL-1B inflam inh -89, DT40 TDP1 CPT 23µM, TDP1 cell noCPT 16µM
CC(=O)C1=CCC(c2ccc(C)cc2)N(S(=O)(=O)c2ccc(C)cc2)C1 (stereo unspecified)	TGFb SMAD3 inh inconclusive, DT40 TDP1 CPT inconclusive, TDP1 cell noCPT inconclusive (no result: ASM inhibitor)
Clc1ccc(-c2cn3cc(Cl)ccc3n2)cc1	none
CCNC(=O)C1CCCN(c2nn3cc(-c4ccc(C)cc4)nc3s2)C1 (stereo unspecified)	TGFb SMAD3 inh inconclusive, DT40 TDP1 CPT 18.4µM, TDP1 cell noCPT 23.1µM (no result: ASM inhibitor, IL-1B inflam inh)
Cc1ccc(NC2=C(CC(=O)O)C(c3ccccc3)N(c3ccc(C)cc3)C2=O)cc1 (stereo unspecified)	TGFb SMAD3 inh inconclusive, DT40 TDP1 CPT 16µM, TDP1 cell noCPT inconclusive
CCCC(c1nnnn1C1CCCC1)N1CCN(c2ccccc2F)CC1 (stereo unspecified)	TGFb SMAD3 inh inconclusive, DT40 TDP1 CPT inconclusive, TDP1 cell noCPT 23µM
O=C(Nc1cccc(S(=O)(=O)NC2=NCCC2)c1)c1cc(-c2ccccn2)nc2ccccc12	DT40 TDP1 CPT 23.1µM, TDP1 cell noCPT 16.4µM
CNC(=O)C1CCN(Cc2cc3ccccc3n2Cc2cccc(C)c2)CC1	DT40 TDP1 CPT 18µM, TDP1 cell noCPT 16µM (no result: ASM inhibitor, IL-1B inflam inh)
CC(C)C#Cc1cnc2c(c1)C(=O)N([C@@H](C)CO)C[C@@H](C)[C@H](CN(C)Cc1cccc(F)c1)O2	TGFb SMAD3 inh inconclusive, IL-1B inflam inh inconclusive, DT40 TDP1 CPT inconclusive, TDP1 cell noCPT inconclusive (no result: ASM inhibitor)
CC(C)(C)c1ccc(C(=O)Nc2cccc(S(=O)(=O)NC3=NCCC3)c2)cc1	IL-1B inflam inh inconclusive, DT40 TDP1 CPT inconclusive, TDP1 cell noCPT 11.6µM
COc1ccccc1NC(=O)CSc1nc2c(oc3ccccc32)c(=O)n1Cc1ccco1	DT40 TDP1 CPT 14.6µM, TDP1 cell noCPT inconclusive (no result: ASM inhibitor, IL-1B inflam inh)
O=C(/C=C/c1ccc2c(c1)OCO2)Nc1nc(-c2ccccc2)cs1	IL-1B inflam inh inconclusive, DT40 TDP1 CPT inconclusive, TDP1 cell noCPT inconclusive
COc1cc(NC(=O)CCCNC(=O)Cn2cnc3sc4c(c3c2=O)CCCC4)cc(OC)c1OC	none
COc1ccccc1NS(=O)(=O)c1cc(NC(=O)Nc2ccc(Cl)cc2Cl)ccc1N1CCCCC1	TGFb SMAD3 inh inconclusive, DT40 TDP1 CPT inconclusive, TDP1 cell noCPT inconclusive
CCC(=O)c1ccc(OCC(=O)OCc2csc(CC(=O)Nc3ccccc3C)n2)cc1	none (no result: ASM inhibitor)
CCCCN(CC)CCNC(=O)c1cc2c(=O)oc3ccc(C)cc3c2s1	DT40 TDP1 CPT inconclusive, TDP1 cell noCPT inconclusive (no result: ASM inhibitor, IL-1B inflam inh)
CN(c1ncnc2c1c(-c1ccccc1)cn2-c1ccc(F)cc1)C1CCCCC1	TGFb SMAD3 inh inconclusive, DT40 TDP1 CPT inconclusive, TDP1 cell noCPT 23µM (no result: ASM inhibitor, IL-1B inflam inh)
O=C(O)/C(=C\c1cccc(O)c1)c1ccc(S(=O)(=O)N2CCCC2)s1	TDP1 cell noCPT inconclusive
COc1ccc([C@H]2C[C@@H](n3cc(-c4ccc(F)cc4)nn3)[C@H](O)CN2C(=O)c2cccs2)cc1	DT40 TDP1 CPT inconclusive, TDP1 cell noCPT inconclusive (no result: ASM inhibitor)
COc1ccc(CNCCC(c2ccc(OC)cc2)c2ccccc2OC)cc1 (stereo unspecified)	TGFb SMAD3 inh inconclusive, HepG2 viability 11µM, IL-1B inflam inh -83, DT40 TDP1 CPT 18µM, TDP1 cell noCPT 6.5µM
COc1ccc(CC(=O)NCc2nc3cccnc3n2Cc2ccc(C)cc2)cc1OC	DT40 TDP1 CPT inconclusive, TDP1 cell noCPT inconclusive (no result: ASM inhibitor, IL-1B inflam inh)
O=C(COC(=O)c1ccc2ccccc2n1)Nc1ccccc1F	none
O=C(CSc1nnc(-c2cccc(Cl)c2)o1)N1CCc2ccccc21	none (no result: ASM inhibitor, IL-1B inflam inh)
O=C(Nc1ccccc1)c1cc(C2CCCCN2C(=O)OCc2ccccc2)on1 (stereo unspecified)	none (no result: ASM inhibitor)
